Shiga toxin inh = inhibitors of Shiga toxin in Vero cells. 290,000 tested, 9.2% active. Vero cells, Shiga toxin protein synthesis inhibition reporter. inhibition, % at 38.7 µM; in the data active means inhibition mostly above about 28%, no sharp cut-off; inactive means mostly below about 43%; further: 0% is about no effect
Pf growth 48h = inhibits P. falciparum growth in the first generation, 48 h. P. falciparum luciferase growth in erythrocytes, 48 h. Potency, µM (highest dose often 28.7 µM), for inactives: at the top dose activity change, negative = inhibition, most hits filed as inhibitors. 310,000 tested, 5.9% active. AID 504832; further: potency means the concentration at half of the fitted maximal effect; on the % scale 0 is the no-effect control and ±100 the full control effect
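Compounds are pin-transferred into medium, infected erythrocytes (2% hematocrit, 0.1% parasitemia final) are added, and plates sit one parasite generation at 37 C in 5% CO2. Detection reagent is then added and luminescence measured.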
Marburg entry inh = Marburg virus entry inhibition; AID 540276; 300,000 tested, 1.8% active; Marburg virus pseudotyped entry inhibition, cell reporter; Potency, µM (doses to about 37.8 µM), for inactives: at the highest dose activity change, negative = inhibition, hits mostly inhibitors; calls by dose curve; tested in HEK293 cells; further: potency means the concentration at half of the fitted maximal effect; on the % scale 0 is the no-effect control and ±100 the full control effect
LASV entry inh = inhibitors of Lassa virus binding or cell entry | Lassa virus pseudotype entry inhibition, cell reporter | Potency, µM (highest dose often 37.9 µM), without a hit: at the top dose activity change, negative = inhibition, actives largely listed as inhibitors | 300,000 tested, 1.2% active; calls by dose curve; tested in HEK293 cells; further: potency means the concentration at half of the fitted maximal effect; on the % scale 0 is the no-effect control and ±100 the full control effect; nearly all actives have a fitted effect of over 50% in size
Cycloheximide cs = counter-screen hit for Shiga toxin inhibitors, cycloheximide | cell reporter, cycloheximide protein synthesis inhibition counterscreen | max response, % | 300,000 tested, 12% active | AID 2314; in the data active means max response mostly above about 13%, no sharp cut-off; inactive means mostly below about 14%; further: read at 38.3 µM for the half of the compounds with a filed dose; 0% is about no effect
Pf growth 96h = P. falciparum growth inhibition at 96 hours. P. falciparum luciferase reporter growth, 96 h. Potency, µM (top dose mostly 28.7 µM), inactives show at the highest dose activity change, negative = inhibition, most hits filed as inhibitors. 320,000 tested, 6.9% active. AID 504834; further: potency means the concentration at half of the fitted maximal effect; on the % scale 0 is the no-effect control and ±100 the full control effect
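Cell-based qHTS: luciferase-tagged P. falciparum in erythrocytes (2% hematocrit, 0.05% parasitemia final) incubated with compounds for 96 hours, 37 C, 5% CO2; luciferase detection reagent then added and luminescence measured.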
Starred values were filed as active, the others as inactive; [ ] = dose if it differs, or a comment. In the library only some 19% were active in any assay of this set; here they are far more common. Unless noted, the call rests on the fitted dose curve; in most records, active means well fitted inhibition curve with a large enough effect; inconclusive means small, poorly fitted or top-dose-only effect, or another doubt; inactive means no such curve, though single readings can be large or run the other way.

`CC(C)[C@@]1(c2ccc(Cl)cc2)ON(c2ccccc2C(F)(F)F)C1=O` gave Pf growth 48h 2.1µM* and Pf growth 96h 2.3µM*.
`CCC(=O)N(Cc1cc2c(C)cc(C)cc2[nH]c1=O)C1CCCCC1` gave Shiga toxin inh -11, Pf growth 48h inconclusive, Marburg entry inh -13%, LASV entry inh -7%, Cycloheximide cs -5 and Pf growth 96h 43%.
Cc1ccc(N(CC(=O)NCc2ccco2)C(=O)CCC(=O)Nc2ccccn2)c(C)c1 was read as Shiga toxin inh 34*, Pf growth 48h -1%, Marburg entry inh -13%[46.1 µM], Cycloheximide cs 17 and Pf growth 96h 52%.
For COCCNc1nnnc2c1sc1nc(N3CCOCC3)c3c(c12)CC(C)(C)OC3 the results were Shiga toxin inh -7, Pf growth 48h inconclusive, Marburg entry inh 9%, LASV entry inh -7%, Cycloheximide cs 9 and Pf growth 96h inconclusive.
For CCCn1c(=O)c(C(=O)Nc2cccc(C)c2)c(O)c2ccccc21 the results were Shiga toxin inh 23, Pf growth 48h 4%, Cycloheximide cs 14 and Pf growth 96h 15%.
CCCOc1ccc2ccccc2c1/C=C1\SC(=O)NC1=O was read as Pf growth 48h -18%, Cycloheximide cs -1 and Pf growth 96h inconclusive.
CC(C)C(=O)NNc1nc2ccccc2s1 was read as Shiga toxin inh 51*, Pf growth 48h 85%, Marburg entry inh 3%, LASV entry inh 11%, Cycloheximide cs 38* and Pf growth 96h 94%.
For Fc1ccc(-n2nnc(-c3ccnc4ccccc34)n2)cc1 the results were Shiga toxin inh 44*, Pf growth 48h 332%, Cycloheximide cs 40* and Pf growth 96h 307%.
For CCOC(=O)C1CCCN(C(=O)c2cnn3c(C(F)(F)F)cc(-c4ccccc4)nc23)C1 (stereo not drawn) the results were Shiga toxin inh -2, Pf growth 48h 9.3µM*, Marburg entry inh -22%, LASV entry inh inconclusive and Cycloheximide cs -4.
For CCSc1nnc(NC(=O)[C@@H](NC(=O)c2ccccc2)C(C)C)s1 the results were Shiga toxin inh -5, Pf growth 48h 3%, Marburg entry inh -9%, LASV entry inh 0%, Cycloheximide cs -2 and Pf growth 96h inconclusive.
O=C(Nc1csc([N+](=O)[O-])c1)Nc1ccccc1Cl was read as Shiga toxin inh 54*, Pf growth 48h inconclusive, Marburg entry inh inconclusive, LASV entry inh -8%, Cycloheximide cs 36* and Pf growth 96h inconclusive.
Screening COc1cc2c(cc1NC(=O)COC(=O)[C@@H](NS(=O)(=O)c1cccc(Cl)c1)C(C)C)oc1ccccc12 returned Shiga toxin inh 23, Pf growth 48h 54%, Marburg entry inh inconclusive, LASV entry inh -21%, Cycloheximide cs 13* and Pf growth 96h 76%.
`O=C(NCc1ccccn1)C1CCN(S(=O)(=O)N2CCC3(CC2)OCCO3)CC1` gave Shiga toxin inh -3, Pf growth 48h -6%, Marburg entry inh 11%, LASV entry inh -5%, Cycloheximide cs -3 and Pf growth 96h 10µM*.
For Nc1ncc2c(n1)-c1ccccc1CC2 the results were Shiga toxin inh 33, Pf growth 48h 3.7µM*, Marburg entry inh inconclusive, LASV entry inh 1%[46.1 µM], Cycloheximide cs 13 and Pf growth 96h 39%.
`O=C(Nc1cccc(O)c1)c1ccc(NC(=O)C2CCCO2)cc1` (stereo not drawn) gave Shiga toxin inh 110*, Pf growth 48h 114%, Marburg entry inh inconclusive, LASV entry inh inconclusive, Cycloheximide cs 47* and Pf growth 96h 7%.
COc1ccc(C(=O)N2CCCC(Nc3ccc(C)c(C)c3)C2)cc1F (stereo not drawn) was read as Shiga toxin inh 47, Pf growth 48h -3%, Marburg entry inh -22%, LASV entry inh -5%, Cycloheximide cs 30* and Pf growth 96h inconclusive.
For O=C(CCN1C(=O)c2ccccc2S1(=O)=O)Nc1nc2c(s1)CCCC2 the results were Shiga toxin inh 122*, Pf growth 48h -1%, Marburg entry inh 0%, LASV entry inh inconclusive, Cycloheximide cs 18* and Pf growth 96h -1%[5.75 µM].
For COc1ccc(C(=O)NC(=S)NNC(=O)c2ccc(O)cc2)cc1[N+](=O)[O-] the results were Shiga toxin inh 86*, Pf growth 48h 16%, Marburg entry inh 15%, LASV entry inh -1%, Cycloheximide cs 39* and Pf growth 96h -3%.
Screening CC1CCCC(C)N1CCCNC(=O)c1csc2c1CCCCC2 (stereo not drawn) returned Shiga toxin inh -12, Pf growth 48h 16%, Cycloheximide cs -5 and Pf growth 96h 3%.
For O=C(CC(=O)NC1CCCCC1)N/N=C/c1ccccc1F the results were Shiga toxin inh -6, Pf growth 48h 24%, Cycloheximide cs -1 and Pf growth 96h 12%.
COc1ccc2nc(NC(=O)CCc3cc(OC)c(OC)c(OC)c3)sc2c1 was read as Shiga toxin inh -16, Pf growth 48h inconclusive, Marburg entry inh -47%[46.1 µM], Cycloheximide cs 8 and Pf growth 96h 9.3µM*.
Cc1ccc(CNC(=O)C2(NC(=O)Nc3ccc(C)cc3)CCCCC2)cc1 was read as Shiga toxin inh 16, Pf growth 48h inconclusive, Marburg entry inh -22%, LASV entry inh inconclusive, Cycloheximide cs -3 and Pf growth 96h -6%.
O=C(NNc1nc2ccccc2s1)Nc1ccc(Cl)c(Cl)c1 was read as Shiga toxin inh 60*, Pf growth 48h 20%, Cycloheximide cs 40* and Pf growth 96h 118%.
Screening O=C(OCC(=O)C12CC3CC(CC(C3)C1)C2)c1ccccc1O returned Marburg entry inh 14%[46.1 µM] and LASV entry inh 7%[46.1 µM].
Screening CC(C)c1ccc(SCc2noc(C(=O)NCC3CCCO3)c2C(=O)O)cc1 (stereo not drawn) returned Shiga toxin inh 5, Pf growth 48h 24%, Cycloheximide cs -1 and Pf growth 96h inconclusive.
Screening Cc1cnc(C(=O)NNC(=O)c2ccc(Br)cc2)cn1 returned Pf growth 48h 12µM*, Marburg entry inh inconclusive, LASV entry inh inconclusive and Pf growth 96h inconclusive.
For Cc1cc(N/N=C2\CC(C)CC(C)(C)C2)nc2ccccc12 (stereo not drawn) the results were Shiga toxin inh 27*, Pf growth 48h inconclusive, Cycloheximide cs 35* and Pf growth 96h inconclusive.
For CC(C)(C)c1cc(NC(=O)C2CCCO2)no1 (stereo not drawn) the results were Shiga toxin inh 47*, Pf growth 48h 194%, Marburg entry inh inconclusive, LASV entry inh inconclusive, Cycloheximide cs 33* and Pf growth 96h 31%.
Screening Cc1cccc(N2CCN(CC(O)COc3ccc4ccccc4c3)CC2)c1 (stereo not drawn) returned Marburg entry inh 1%[46.1 µM] and LASV entry inh 22%[46.1 µM].

Assay outcomes from PubChem BioAssay.
